Screening data from PubChem.
F508del corr – CFTR F508del correction in bronchial cells; 350,000 compounds, 0.36% hits; CFBE cells, YFP halide quenching; stimulated with forskolin plus potentiator P3; % fluorescence drop versus neutral controls; AID 720511; activity (quench increase), % at 7.58 µM;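 active = mean added fluorescence quench of at least 8% versus neutral control, with both replicates also reaching 8%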;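 also: cells transiently co-express mutant CFTR-F508del with the halide-sensitive YFP; corrector assay measuring rescue of mutant channel to the surface after 24 h compound exposure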
rRNA inh HTS – selective bacterial rRNA inhibition in E. coli; E. coli WT GFP vs humanized-ribosome RFP mutants, fluorescence, 24 h; hits give low values; DMSO median 0, no signal -100; GFP signal change (wild-type ribosome), % (no concentration beside the values); 350,000 compounds, 1.6% hits; AID 720706;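 active = significant combined selectivity score with lowered wild-type GFP, culture density cut under 30%, mutant RFP and density less affected; inactive = any of these conditions unmet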
ARNT TACC3 PPI – disruptors of human ARNT/TACC3 interaction; Q9Y6A5; AlphaScreen His-ARNT PAS-B/GST-TACC3 binding, luminescence; TACC3 fragment carries E629A point mutation; inhibition, % at 9.99 µM; 390,000 compounds, 0.66% hits; AID 623870;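 active = mean inhibition of replicates at least 50% and at least half of replicates each reaching 50%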;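 also: 0% = complete ARNT plus TACC3 wells and 100% = ARNT alone without TACC3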
ERAP1 inh – blocks human ERAP1 aminopeptidase activity; Q9NZ08; AID 652197; inhibition, % at 10.7 µM; 340,000 compounds, 0.15% hits; recombinant ERAP1, Leu-AMC fluorescence, 60 min;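 active = mean replicate inhibition of at least 30%, or all replicates individually reaching that 30% level; inactive = mean below 30% and not every replicate reaching it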;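 also: 0% = neutral control wells and 100% = L-leucinethiol positive control wells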
Target sequence (Q9NZ08 whole entry, looked up): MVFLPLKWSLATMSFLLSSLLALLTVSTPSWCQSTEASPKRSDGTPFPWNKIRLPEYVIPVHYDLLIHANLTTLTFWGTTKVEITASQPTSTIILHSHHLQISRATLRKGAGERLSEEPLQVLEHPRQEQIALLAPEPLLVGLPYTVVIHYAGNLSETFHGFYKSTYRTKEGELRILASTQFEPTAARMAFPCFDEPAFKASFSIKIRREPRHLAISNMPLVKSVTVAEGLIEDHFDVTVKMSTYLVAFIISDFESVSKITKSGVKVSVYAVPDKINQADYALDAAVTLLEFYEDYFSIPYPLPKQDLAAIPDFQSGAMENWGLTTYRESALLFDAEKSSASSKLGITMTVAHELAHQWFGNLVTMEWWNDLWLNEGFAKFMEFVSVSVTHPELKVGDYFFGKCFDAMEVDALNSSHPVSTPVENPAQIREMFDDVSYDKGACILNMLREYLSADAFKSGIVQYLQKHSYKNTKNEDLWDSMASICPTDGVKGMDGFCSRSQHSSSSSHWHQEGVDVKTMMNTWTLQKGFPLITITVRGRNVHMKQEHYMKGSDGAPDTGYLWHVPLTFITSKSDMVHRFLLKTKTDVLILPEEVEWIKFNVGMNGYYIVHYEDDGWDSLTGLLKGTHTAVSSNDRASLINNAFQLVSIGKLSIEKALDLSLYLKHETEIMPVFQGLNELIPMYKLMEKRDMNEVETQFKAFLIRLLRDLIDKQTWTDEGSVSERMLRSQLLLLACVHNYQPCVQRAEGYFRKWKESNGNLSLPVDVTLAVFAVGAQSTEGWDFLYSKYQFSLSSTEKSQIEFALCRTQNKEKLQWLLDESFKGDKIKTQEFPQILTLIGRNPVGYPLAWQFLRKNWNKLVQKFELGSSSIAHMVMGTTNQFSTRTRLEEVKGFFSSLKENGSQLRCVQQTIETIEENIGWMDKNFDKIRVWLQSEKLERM
PvdQ inh – P. aeruginosa PvdQ acylase inhibition. purified PvdQ acylase, fluorescence plate reader. inhibition, % at 10 µM. 340,000 compounds, 0.063% hits. AID 488965; in the data active = inhibition above about 30%, passing the limit was not always enough;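 also: 0% = vehicle neutral wells and 100% = reference inhibitor wells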
Numbers without * were called inactive; nt = not tested or not shown. Compounds with a hit are over-represented: about 2.1% of the library has one in this group of screens.

SMILES | F508del corr | rRNA inh HTS | ARNT TACC3 PPI | ERAP1 inh | PvdQ inh
O=C(/C=C/c1ccco1)NC(=S)NNC(=O)c1ccco1 | -1 | -26* | 29 | 5 | 5
O=C(CSc1nc(C2CC2)nc2ccccc12)N1CCCCC1 | 2 | -19 | 4 | 9 | -12
C[C@H]1CN([C@@H](C)CO)C(=O)c2cccc(NC(=O)Nc3ccc4c(c3)OCO4)c2O[C@H]1CN(C)C(=O)NC1CCCCC1 | 3 | -6 | -5 | 2 | nt
Clc1ccc2scc(CN3CCCCC3)c2c1 | nt | nt | -3 | nt | 33*
CCC(=O)N[C@@H]1CC[C@@H](CC(=O)NCC2CC2)O[C@@H]1CO | 1 | 2 | nt | 0 | nt
CC1CCN(C(=O)COC(=O)c2ccc(Br)o2)CC1 | -2 | 6 | -5 | -1 | -15
CNC[C@H]1Oc2ccc(NC(=O)CCN3CCOCC3)cc2CC(=O)N([C@@H](C)CO)C[C@@H]1C | 0 | 6 | nt | 1 | nt
Nc1nc(N)nc(-c2ccccc2O)n1 | nt | nt | 0 | nt | 1
Clc1cccc(-c2nc(NCCCN3CCOCC3)c3ccccc3n2)c1 | -1 | -60 | 5 | 1 | 9
Cc1cc(O)c(-c2cc(C(=O)Nc3ccc(S(=O)(=O)N4CCOCC4)cc3)[nH]n2)cc1C | nt | nt | 0 | nt | 0
O=C(CC1CC1)N1CC(=O)N2[C@@H](CO)[C@@H](c3ccc(-c4ccccc4)cc3)[C@@H]2C1 | -2 | 0 | nt | -1 | nt
O=C(NC1CC1)C1=C[C@@H](c2ccccc2)C[C@@H](OCCCCO)O1 | 2 | 1 | 6 | 2 | 10
Cc1c(N=NC2=C(O)CC(C)(C)CC2=O)c(=O)n(-c2ccccc2)n1C | 3 | 17 | 61* | -5 | 12
CO[C@@H]1CN(C)C(=O)c2cc(NC(=O)C3CC3)ccc2OC[C@H](C)N(CC2CCCC2)C[C@H]1C | 1 | 3 | 2 | -2 | nt
O=c1[nH]c(=S)[nH]c2sccc12 | 1 | 6 | 2 | 50* | 7
CC(C)Nc1nc(NC(C)C)nc(N(C)C(N)=O)n1 | nt | nt | -4 | nt | -12
CCN(CC)c1ccc(/C=N/NC(=O)c2ccco2)cc1 | nt | nt | -1 | nt | -10
CC(=NNC(=S)Nc1cccc(Cl)c1)c1ccccn1 | 3 | -13 | 60* | 1 | -3
CO[C@@H]1CN(C)C(=O)c2cc(NC(=O)C3CC3)ccc2OC[C@@H](C)N(C(=O)c2ccccn2)C[C@H]1C | 1 | -1 | nt | nt | nt
COc1ccc(CCC(=O)N2CCN(S(=O)(=O)c3ccc(OC(F)(F)F)cc3)CC2)cc1 | 16* | -3 | nt | 0 | -6
N#CC(c1ccc(Cl)nn1)c1ccc(Cl)cc1Cl (stereo not given) | nt | nt | nt | nt | 114*
C/C(=N\NC(=O)c1ccccc1)c1c(C)[nH]n(-c2ccccc2)c1=O | nt | -36 | 42* | -1 | -12
CO[C@H]1CN(C)C(=O)c2ccc(NC(=O)C3CC3)cc2OC[C@@H](C)N(C(=O)c2cnccn2)C[C@H]1C | -1 | 4 | -4 | -2 | nt
O=C(NC(=S)NNC(=O)c1ccccc1F)c1cccnc1 | nt | -19* | nt | 2 | nt
Clc1ccc(-c2cnnc(-c3ccccn3)n2)cc1 | -2 | -21 | 61* | -2 | 7
SMILES | F508del corr | rRNA inh HTS | ARNT TACC3 PPI | ERAP1 inh | PvdQ inh
FC(F)(F)c1cnc(N2CCCN(C(=S)Nc3ccccc3)CC2)c(Cl)c1 | 0 | -41* | 12 | 4 | 14
S=c1[nH]cnc2scc(-c3ccccc3)c12 | nt | -29* | 18 | 2 | -3
CC(C)=NNc1ncnc2nc[nH]c12 | nt | nt | 72* | -11 | -2
Cc1ccc(NC(=O)CNCc2ccccc2)c(Br)c1 | -1 | -28* | -11 | 0 | -1
CCC(=O)Nc1ccc2c(c1)C(=O)N(C)C[C@H](OC)[C@@H](C)CN(C(=O)CN(C)C)[C@@H](C)CO2 | 5 | -1 | nt | -3 | nt
Cc1nc2ccc(NC(=O)c3ccc(=O)[nH]c3)cc2s1 | 2 | 4 | -7 | 37* | -11
O=C(O)CSc1cc(NS(=O)(=O)c2ccc(Cl)cc2)c2ccccc2c1O | 0 | -31 | 48* | 8 | -12
C[C@@H]1CN([C@@H](C)CO)C(=O)c2cccc(NC(=O)c3cnccn3)c2O[C@@H]1CN(C)S(=O)(=O)c1ccc(Cl)cc1 | -2 | -6 | nt | nt | nt
O=C(O)Cc1ccc(C(=O)c2ccc(Cl)cc2)s1 | nt | nt | -18 | nt | -14
CCN1c2ccccc2N(C)C1(C)c1ccccc1 (stereo not given) | nt | nt | 64* | nt | -3
CC(NC(=O)CN(C)Cc1ccc(Br)cc1)c1ccccc1 (stereo not given) | 1 | -1 | -1 | 0 | -8
CCOC(=O)c1c(N)sc(C(O)(C(F)(F)F)C(F)(F)F)c1-c1ccc(OC)cc1OC | 2 | -27* | 6 | 0 | 0
C[C@H](CO)N1C[C@H](C)[C@H](CN(C)Cc2ccc3c(c2)OCO3)OCCCC[C@H](C)Oc2ccc(NS(=O)(=O)c3ccc(F)cc3)cc2C1=O | 3 | 6 | 0 | 2 | nt
COc1cc(-c2ccccc2)nc2ccccc12 | nt | nt | -6 | nt | 12
CN(C(=O)Cn1c(Cl)nc2c1c(=O)n(C)c(=O)n2C)C1CCS(=O)(=O)C1 (stereo not given) | 3 | 7 | nt | 83* | 0
CC(C)NC(=O)Nc1n[nH]c(Nc2ccc(Cl)cc2)n1 | 0 | -18* | 2 | 1 | -4
Cc1cc(=O)[nH]c(N/N=C/C=C/c2ccccc2)n1 | 1 | 11 | nt | 8 | 4
CCCCCCCCN1N=N[C@H]2[C@H]1[C@@H]1C[C@H]2N(C(=O)OC(C)(C)C)O1 | 0 | -32* | nt | nt | -28
CC1CCCCC1NC(=O)COC(=O)c1ccc([N+](=O)[O-])o1 (stereo not given) | 2 | 0 | 18 | 0 | 4
CCc1ncc(/C=C2\C(=O)Nc3ccccc32)[nH]1 | nt | -16 | 6 | 9 | 17
Nc1[nH]c(C(=O)c2ccccc2)c(-c2ccc(Cl)c(Cl)c2)c1C(=O)NCCc1c[nH]c2ccccc12 | 4 | nt | nt | -1 | nt
COc1cc(C2CC(=O)NC(SCC(=O)Nc3ccccc3C)=C2C#N)ccc1O (stereo not given) | nt | nt | 68* | nt | -10
Cc1nn(-c2ccccc2)c(N2CCCC2)c1/C=N/NC(=O)c1ccccc1O | nt | nt | -30 | nt | -9
COc1cc2cc(CCCOC(=O)c3ccc(F)cc3)oc(=O)c2cc1OC | -1 | -25* | 7 | -5 | -3
O=C(NCCCCc1ccccc1)c1cccc(NC(=O)C2CCCCC2)c1 | -2 | -30* | 9 | -1 | 2
Nc1cc(Nc2ccc(Br)cc2)nc(N)n1 | 2 | -44* | 8 | -1 | -5
